The text below walks through data of PubChem BioAssay AID1619 (SRMLSC, 2009).

The whole screen tested about 220,000 compounds, of which about 830 (0.38%) were called active.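 Rule for the calls: active = compound inhibiting the enzyme by more than half at any dose during confirmatory dose-response retesting; inconclusive = strong single-dose inhibitors picked by rank but not retested; inactive = the rest.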 These entries were drawn from the full list. Entries with a potency or affinity are not part of this list.

The target of this assay is Leucine aminopeptidase (Plasmodium falciparum (isolate 3D7)) (UniProt Q8IL11). The experiment in a line: P. falciparum M17LAP inhibitors, primary screen, biochemical, fluorogenic H-Leu-NHMec substrate, 1536-well (AID 1619).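 Note: plate controls were full reaction with DMSO carrier for no effect and no enzyme background for full effect.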 The settings on record: recombinant M17LAP, H-Leu-NHMec fluorogenic kinetic assay; at 30 µM; hits give high values.
Chain of Leucine aminopeptidase (Plasmodium falciparum (isolate 3D7)) (Q8IL11 whole entry, looked up): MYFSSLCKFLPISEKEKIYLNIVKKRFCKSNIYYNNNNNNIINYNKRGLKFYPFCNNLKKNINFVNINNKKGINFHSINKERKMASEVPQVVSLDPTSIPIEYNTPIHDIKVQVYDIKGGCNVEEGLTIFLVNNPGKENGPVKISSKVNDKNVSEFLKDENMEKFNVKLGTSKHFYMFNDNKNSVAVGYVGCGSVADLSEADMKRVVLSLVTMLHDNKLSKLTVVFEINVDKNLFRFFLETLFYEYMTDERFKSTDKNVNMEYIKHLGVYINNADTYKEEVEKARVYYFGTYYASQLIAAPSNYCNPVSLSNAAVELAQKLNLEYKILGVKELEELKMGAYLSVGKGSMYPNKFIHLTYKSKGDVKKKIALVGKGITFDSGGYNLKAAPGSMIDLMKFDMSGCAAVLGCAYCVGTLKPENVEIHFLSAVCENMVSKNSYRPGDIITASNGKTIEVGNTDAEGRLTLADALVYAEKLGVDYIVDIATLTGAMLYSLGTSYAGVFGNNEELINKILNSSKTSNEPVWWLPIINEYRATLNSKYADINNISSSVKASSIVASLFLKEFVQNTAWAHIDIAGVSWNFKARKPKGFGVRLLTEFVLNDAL
For orientation: inhibition means the drop in the measured response relative to a control, in per cent. Regarding `COc1cccc(N2CCN(C(=S)NCCc3ccccc3)CC2)c1`, the inhibition is -3.71% (inactive).
The value for `CCOc1ccc(S(=O)(=O)NCCCN2CCOCC2)cc1` was -8.49% (inactive).
Consider `Cc1ccc2c(c1)N(C(C)C(=O)NCc1ccccn1)C(=O)CO2` (stereo unspecified), for which the inhibition is -7.53% (inactive).
Turning to `COc1cc(NC(=O)CSc2ccccc2)c(C(=O)O)cc1OC`, the inhibition was 39.3% (inactive).
The result for `COc1cc(NC(=O)CSc2cc(C)c3cc(C)cc(C)c3n2)c(C(=O)O)cc1OC` reads 15.4% (inactive).
Consider `CCc1cc2c(C)ccc(C)c2nc1SCC(=O)Nc1c[nH]c(=O)[nH]c1=O`, for which the inhibition is 14.5% (inactive).
The value for `O=C(CSc1ncnc2scc(-c3ccccc3)c12)Nc1ccc(C(=O)O)cc1` was 5.99% (inactive); that for `CCc1cc2ccccc2nc1SCC(=O)Nc1cc(C)on1` was 4.25% (inactive); that for `COC(=O)CSc1ncnc2scc(-c3ccccc3)c12` was -1.19% (inactive).
With `COc1ccccc1NC(=O)CSc1nc2ccccc2cc1Cc1ccccc1`, the inhibition was 3.65% (inactive).
The result for `COc1cc(NC(=O)CSc2nccc(C)n2)c(C(=O)O)cc1OC` reads 43.1% (inactive); that for `CCn1c(COc2ccc3c(c2)CCCC3)nnc1SCC(=O)Nc1ccc(C(=O)OC)cc1`, 5.55% (inactive); that for `Cc1ccc(CNC(=O)C2CC(=O)OC23CCCC3)c(C)c1` (stereo unspecified), 6.63% (inactive).
The result for `CN(C)CCNc1c2c(nc3nnnn13)CCCC2` reads 5.48% (inactive); that for `O=C(NN=C1CCCC1)C1COc2ccccc2O1` (stereo unspecified), 0.87% (inactive); that for `O=C(O)C1CC(=O)N(Cc2ccc3c(c2)OCO3)C1` (stereo unspecified), -0.32% (inactive).
The result for `COC(=O)[C@@]1(Cc2ccc(F)cc2)[C@H]2c3cc(C(=O)N(C)C)n(Cc4c(CO)[nH]cc(C)c4=O)c3C[C@H]2CN1C(=O)c1ccccc1` reads 6.87% (inactive); that for `O=c1cc(NCC2CCCO2)[nH]c(=O)n1-c1ccc(Cl)cc1` (stereo unspecified), 3.43% (inactive).
On to `C=CCNS(=O)(=O)c1nc(C)c(Cl)c(C)c1C#N`, for which the inhibition was 9.01% (inactive).
The value for `CC(Sc1ncc(C#N)c(N)n1)C(=O)Nc1ccccc1` (stereo unspecified) was 9.93% (inactive); that for `CCc1nnc(NS(=O)(=O)c2ccc(NC(=O)COc3ccc(Cl)c(C)c3)cc2)s1` was 52.7% (inactive); that for `CCc1nnc(NS(=O)(=O)c2ccc(NC(=S)NC(=O)/C=C/c3ccccc3)cc2)s1` was 23.5% (inactive).
With `CCc1nnc(NS(=O)(=O)c2ccc(NC(=S)NC(=O)/C=C/c3ccc(F)cc3)cc2)s1`, the inhibition is 53% (inactive).
The value for `CCc1nnc(NS(=O)(=O)c2ccc(NC(=O)/C=C/c3ccccc3Cl)cc2)s1` was 1.04% (inactive); that for `CCc1nnc(NS(=O)(=O)c2ccc(NC(=S)NC(=O)/C=C/c3ccc(OC)cc3)cc2)s1` was 40.7% (inactive).
Turning to `CCc1nnc(NS(=O)(=O)c2ccc(N/C=C\C(=O)c3ccc4ccccc4c3)cc2)s1`, the inhibition was 12.1% (inactive).
The value for `CCc1nnc(NS(=O)(=O)c2ccc(NC(=O)c3cccc4ccccc34)cc2)s1` was 15% (inactive); that for `CCc1nnc(NS(=O)(=O)c2ccc(NC(=O)OC)cc2)s1` was 6.85% (inactive); that for `Cc1ccc(Nc2nnc(SCC(=O)NCCN3C(=O)CSC3=O)s2)cc1C` was 54.4% (inactive).
Take `O=C(NCCc1c[nH]c2ccccc12)c1c(Cl)nc2sccn12`: the inhibition was -3.3% (inactive).
On to `O=C(NCc1ccncc1)c1cn(-c2ccccc2)nc1-c1cccnc1`, for which the inhibition was 9.29% (inactive).
With `CCOC(=O)Cc1nnc(Nc2ccc(C)cc2C)c2ccccc12`, the inhibition is -12.3% (inactive).
The result for `CC(C)CCNC(=O)C1CCC(=O)N1C(C)C` (stereo unspecified) reads -2.71% (inactive); that for `N#CCCN(CC(=O)O)S(=O)(=O)c1ccccc1`, -11.6% (inactive).
As to `CCc1ccc(C(=O)Nc2nnn(CC)n2)cc1`, the inhibition is 10.2% (inactive).
The result for `C1CCCCCC2(CCCCC1)OCC(CN1CCOCC1)O2` (stereo unspecified) reads 1.36% (inactive); that for `Cc1c(C(=O)c2ccccc2)c2ccccn2c1CCc1ccccn1`, 5.7% (inactive); that for `CCCCc1ccc(NC(=O)CN2NS(=O)(=O)c3ccccc3C2=O)cc1`, 52.6% (inactive).
In the case of `N#Cc1cccc(NC(=O)COC(=O)c2cccc(N3C(=O)c4ccccc4C3=O)c2)c1`, the inhibition was 8.44% (inactive).
The value for `O=C(CN1NS(=O)(=O)c2ccccc2C1=O)Nc1ccccc1OC(F)F` was 43.5% (inactive).
The result for `CC1(c2ccccc2)NC(=O)N(CC(=O)Nc2cccc(C#N)c2)C1=O` (stereo unspecified) reads -4.04% (inactive); that for `O=C1CSC(c2cccnc2)N1c1ccc(F)cc1` (stereo unspecified), 9.53% (inactive).
The result for `CC(=O)Nc1ccc(CN2CCCC(CO)(Cc3ccccc3C)C2)cc1` (stereo unspecified) reads -0.77% (inactive); that for `Nc1nc2n(n1)C(c1ccco1)CC(c1ccc(Cl)cc1)N2` (stereo unspecified), -19.4% (inactive).
On to `Cc1cccc(OC(=O)C2C(c3ccccc3)C(C(=O)O)C2c2ccccc2)c1` (stereo unspecified), for which the inhibition is 33.4% (inactive).
The result for `COc1ccc(/C=C2/SC(=O)NC2=O)cc1` reads 25.1% (inactive).
The value for `Nc1c(-c2cccc(Cl)c2)cnn1-c1cccc(C(F)(F)F)c1` was 5.43% (inactive); that for `COc1ccc(OC)c(NC(=O)C2CCCCC2)c1` was 5.19% (inactive); that for `CCOc1ccc(NC(=O)C2C3CCC4C(CCC32)C4(Cl)Cl)cc1` (stereo unspecified) was 9.32% (inactive).
For the compound `C=C1C(C(=O)Nc2ccc(OCC)cc2)C1C(=O)Nc1ccc(OCC)cc1` (stereo unspecified), the inhibition was -7.51% (inactive).
The result for `COc1ccc(OC)c(NC(=O)C2CCCC2)c1` reads -9.43% (inactive); that for `CC(=O)NC(=O)NC1OC(=O)C(Cl)=C1Cl` (stereo unspecified), 4.19% (inactive).
Turning to `Cn1nc(C(=O)NCCOc2ccccc2)c2ccccc2c1=O`, the inhibition was -0.35% (inactive).
The result for `CCOC(=O)CSCC(NC(=O)OC(C)(C)C)C(=O)OCC` (stereo unspecified) reads 0.56% (inactive); that for `CCOC(=O)C(CSCC(=O)c1ccc(Cl)cc1)NC(=O)OC(C)(C)C` (stereo unspecified), 25.7% (inactive); that for `CCN(CC)S(=O)(=O)c1ccc(N)cc1`, 11.4% (inactive).
The value for `CCCSc1ccc(C(=O)Nc2ccc(Cl)cc2)cn1` was -6.5% (inactive).
The result for `Cc1cc(/C=C(\C#N)C(=O)NCc2ccco2)c(C)n1-c1cccnc1` reads 20.4% (inactive).
With `COc1ccc(-n2c(C)cc(/C=C(\C#N)C(=O)NCc3ccco3)c2C)cc1`, the inhibition was -8.8% (inactive).
The result for `Cc1ccc(-n2c(Cc3cccn3C)nnc2SCC(=O)NCc2ccco2)cc1` reads 20.7% (inactive); that for `Cc1ccc(Cn2ccc(C3CC3)n2)cc1`, -1.75% (inactive).
